Assay outcomes from PubChem.
A selection: hits, their analogues and other compounds. The true share with any hit is near 2.3%.
A549 viability: A549 cytotoxicity, counter-screen for Nrf2 inhibitors; A549 ARE-Fluc cells, CellTiter-Fluor viability, 18-24 h; Potency, µM (top dose mostly 46 µM), for the others: at the highest dose activity change, negative = cytotoxicity, actives largely listed as inhibitors; actives 0.16% (n = 390,000); AID 504648; also: potency is read from the fitted curve at half-maximal effect; % is scaled to controls: 0 for no effect and ±100 for the full control effect
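A549 ARE-Fluc cells in 5% FBS OPTI-MEM, 5000 cells/well, rested 2 h then exposed to compounds in concentration-response for 18-24 h at 37 °C. Viability by CellTiter-Fluor fluorescence (Ex 405/Em 525) after 30 min; luciferase luminescence (BugLite, 15 min, RT) read afterwards.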
Nrf2 ARE act: Nrf2 pathway activation; AREc32 ARE-luciferase reporter (MCF7-derived line), luminescence, 24 h; Potency, µM (series often up to 46.1 µM), inactives show at the top dose activation, actives largely listed as activators; actives 0.31% (n = 410,000); AID 624171; also: potency is read from the fitted curve at half-maximal effect; % of control where 0% means no effect; nearly all actives have a fitted effect of over 65% in size
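ARE-driven firefly luciferase activity in AREc32 cells measured after a 24 hr compound exposure at 37 deg C, using Steady-Glo reagent and a 30 min room-temperature hold.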
Nrf2 block: blocks Nrf2 signaling; A549 ARE-Fluc reporter, luciferase luminescence, 18-24 h; Potency, µM (doses to about 46 µM), for the others: at the highest dose activity change, negative = inhibition, actives largely listed as inhibitors; actives 2.1% (n = 360,000); AID 504444; also: potency is read from the fitted curve at half-maximal effect; % is scaled to controls: 0 for no effect and ±100 for the full control effect; nearly all actives have a fitted effect of over 60% in size
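In this cell-based qHTS, ARE-driven firefly luciferase in A549 cells reports Nrf2 activity; the luminescent signal after BugLite lysis is the measured value, with a prior CellTiter-Fluor read for cell health.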
IL2 activator: IL-2 activation. actives 0.065% (n = 360,000). IL-2 activation reporter assay, cell-based qHTS; stimulated with anti-CD3/CD4/CD28 beads; in transgenic mouse T cells. AID 652025. activation, % (series mostly up to about 46 µM); in the data active = activation above about 50%; inconclusive = mostly about 30% to 49%; also: 0% is about no effect
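Unstimulated transgenic mouse T cells, 750 per well, received compound and, after 60 minutes, anti-CD3/anti-CD4 bead plus anti-CD28 stimulation. EGFP and DsRed were quantified after 18 hours.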
Numbers without * were called inactive; [ ] = remark or other dose. Unless noted, calls follow the shape of the dose curve; as a rule, active = well fitted curve in the direction sought with a large enough effect; inconclusive = small, poorly fitted or top-dose-only effect, or another doubt; inactive = no such curve, though single readings can be large; an effect the other way counts as inactive or inconclusive.

Screening O=C(NCC1CCOCC1)c1cc(COc2cccc(C(F)(F)F)c2)on1 returned A549 viability -1%, Nrf2 ARE act 0%, Nrf2 block 23µM* and IL2 activator -1.
For CCn1c(/C=C/c2ccccc2)nc2ccccc2c1=O the results were A549 viability 1%, Nrf2 ARE act 3.5µM*, Nrf2 block -13% and IL2 activator 1.
For COc1cccc2cc(-c3nc(-c4cccs4)cs3)c(=O)oc12 the results were A549 viability -23%, Nrf2 ARE act inconclusive, Nrf2 block 23% and IL2 activator 76*.
`Cc1csc2nc(COC(=O)c3ccccc3NC(=O)c3ccc(C(C)(C)C)cc3)cc(=O)n12` gave A549 viability 8% and Nrf2 ARE act 0%.
COc1ccc(-n2c(/C=C/c3ccccc3F)nc3cc(OC)c(OC)cc3c2=O)cc1Cl was read as A549 viability -5% and Nrf2 ARE act -1%.
For O=C(CSc1ccc(-c2ccc3c(c2)OCO3)nn1)Nc1nccs1 the results were A549 viability -11%, Nrf2 ARE act 0%, Nrf2 block inconclusive and IL2 activator -2.
For O=C(CNC(=O)c1ccc(C(F)(F)F)cc1)OC(C(=O)Nc1cc(C(F)(F)F)ccc1Cl)c1ccccc1 (stereo not given) the results were A549 viability 14% and Nrf2 block 13%.
`CC1=C(c2ccc(C)cc2)S(=O)(=O)NC1=NCCCN1CCN(c2ccc(F)cc2)CC1` gave A549 viability 0%, Nrf2 ARE act 0% and Nrf2 block 1%.
CCOC(=O)C1CCN(C(=O)c2oc3ccc(S(=O)(=O)N4CC(C)CC(C)C4)cc3c2C)CC1 (stereo not given) was read as A549 viability inconclusive, Nrf2 ARE act 0%, Nrf2 block 18µM* and IL2 activator -3.
For C[C@@H](NC(=O)c1[nH]cnc1C(=O)Nc1ccccc1)c1ccccc1 the results were A549 viability -8%, Nrf2 ARE act -2%, Nrf2 block 23µM* and IL2 activator 0.
`CCc1ccc(OCc2nc(-c3ccc(-n4cccc4)cc3)no2)cc1` gave A549 viability -3%, Nrf2 ARE act 0% and Nrf2 block inconclusive.
CC(=O)Nc1ccc(OCc2cccc(C3Nc4ccccc4C(=O)N3Cc3ccco3)c2)cc1 (stereo not given) was read as A549 viability -9% and Nrf2 block -14%.
Screening CC1CCN(S(=O)(=O)c2ccc3c(c2)C(=NO)c2cc(S(=O)(=O)N4CCC(C)CC4)ccc2-3)CC1 returned A549 viability 5.2µM*, Nrf2 ARE act 7%, Nrf2 block 4.1µM* and IL2 activator -1.
Cc1noc(NC(=O)c2c(-c3c(Cl)cccc3Cl)noc2C)c1[N+](=O)[O-] was read as A549 viability -13%, Nrf2 ARE act 0%, Nrf2 block 15µM* and IL2 activator 1.
O=C(c1cc(COc2ccc3ncccc3c2)on1)N1CCCC(O)C1 (stereo not given) was read as A549 viability -7%, Nrf2 ARE act 3%, Nrf2 block inconclusive and IL2 activator -3.
CC(OC(=O)c1cccn1C)C(=O)Nc1ccc2c(c1)OCO2 (stereo not given) was read as A549 viability 1%, Nrf2 ARE act 2%, Nrf2 block 26µM* and IL2 activator 3.
For O=C1COc2ccc(C(=O)COC(=O)/C=C/c3ccco3)cc2N1 the results were A549 viability -6%, Nrf2 ARE act 2.2µM*, Nrf2 block 4% and IL2 activator 4.
`COCCCNC(=O)C1CCCN(c2ncnc3onc(C)c23)C1` (stereo not given) gave A549 viability 0%, Nrf2 ARE act 3% and Nrf2 block inconclusive.
For COc1ccccc1CCNC(=O)c1ccc(NC(=O)N2CC(C)Sc3ccccc32)cc1 (stereo not given) the results were A549 viability 0%, Nrf2 ARE act 1% and Nrf2 block 21µM*.
`Cn1c(NC(=O)c2ccccc2NC(=O)C(C)(C)C)nc2ccccc21` gave A549 viability 1%, Nrf2 ARE act -4%, Nrf2 block 16µM* and IL2 activator -4.
`COc1cc(/C=C/c2[nH]c(=O)[nH]c(=O)c2[N+](=O)[O-])cc([N+](=O)[O-])c1O` gave A549 viability 16µM*, Nrf2 ARE act -1%, Nrf2 block 3% and IL2 activator 0.
CCNc1nc(C#N)nc(NCC)n1 was read as A549 viability -12% and Nrf2 block -4%.
Screening O=C(CSc1cn(CCNC(=O)c2cccc(C(F)(F)F)c2)c2ccccc12)Nc1ccc2c(c1)OCCO2 returned A549 viability inconclusive, Nrf2 ARE act -1% and Nrf2 block 16µM*.
`COc1ccc(Cl)cc1C=CC=Nc1ccccc1O` gave A549 viability -7%, Nrf2 ARE act 10µM*, Nrf2 block -7% and IL2 activator -4.
For CC(=O)c1ccc(NC(=O)CSc2nnc(-c3ccncc3)n2-c2ccccc2)cc1 the results were A549 viability 0% and Nrf2 ARE act -1%.
Screening Cc1ccc(NC(=O)CN2C(=O)COc3ccc(S(=O)(=O)NC4CCCC4)cc32)c(Cl)c1 returned A549 viability -6%, Nrf2 ARE act 0% and Nrf2 block -11%.
For CCc1ccc(Sc2cc(C(=O)O)c3ccccc3n2)cc1 the results were A549 viability -1% and Nrf2 ARE act 11%.
Screening COC(=O)c1cn(CC(=O)N2CCCCCC2)c2ccccc12 returned A549 viability 0%, Nrf2 ARE act 0%, Nrf2 block 3% and IL2 activator -1.
For O=C(Nc1ccc(Cl)cc1)c1sccc1-n1cccc1 the results were A549 viability 11%, Nrf2 ARE act 11µM*, Nrf2 block inconclusive and IL2 activator -1.
For Cc1cccc(NC(=O)c2ccc(-c3nc(CSc4ccccc4)c(C)o3)cc2)c1C the results were A549 viability 0%, Nrf2 ARE act -1% and Nrf2 block 13µM*.
CC(C)CNc1nc2c(c(=O)n(C)c(=O)n2C)n1Cc1cccc(Br)c1 was read as A549 viability -1%, Nrf2 ARE act 0% and IL2 activator -1.
For COc1ccc(C2C(=O)N(C3CCCCCC3)CC(=O)N2Cc2ccc(C)cc2)cc1OC (stereo not given) the results were A549 viability 11% and Nrf2 ARE act 0%.
`Cc1ccc(Cl)cc1N1CCN(Cc2nc3c(c(=O)[nH]c(=O)n3C)n2Cc2ccccc2F)CC1` gave A549 viability -7%, Nrf2 ARE act -4%, Nrf2 block 18µM* and IL2 activator -2.
For CC(C)(C)c1ccc(OCc2nc3ccccc3n2CCOc2ccccc2)cc1 the results were A549 viability 10%, Nrf2 ARE act 1% and Nrf2 block 19%.
Screening CC1CCc2c(sc3ncnc(SCC(=O)N(C)C4CCS(=O)(=O)C4)c23)C1 (stereo not given) returned A549 viability -4%, Nrf2 ARE act 0%, Nrf2 block 16µM* and IL2 activator 0.
